Assay results taken from PubChem BioAssay (NCI).
This is part of a sample that, as a whole, favours compounds with a hit. Of some 83,000 tested, about 20% had one in any assay.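 Interpretation: 100, growth as untreated; towards 0, rising growth inhibition; 0, no net growth; 0 to -100, cell death. Compounds scoring below 10 were considered active.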 The source made the active and inactive calls.

Experiments:
Assay in all cases: NCI-60 one-dose screen, 48 h (100 = growth as untreated, 0 = no growth, -100 = all killed)
Conditions in all cases: 10 µM
[1] = system: NCI-H23 lung
[2] = system: NCI-H226 lung
[3] = system: NCI-H322M lung
[4] = system: HOP-62 NSCLC
[5] = system: NCI-H460 lung
[6] = system: HOP-92 NSCLC
[7] = system: NCI-H522 lung
[8] = system: A549/ATCC NSCLC
[9] = system: 786-0 renal
[10] = system: COLO 205 colon

Measured: growth

COc1ccc(-c2nc(S(=O)(=O)c3ccc(C)cc3)c(S(C)(=O)=O)o2)cc1
inactive: [2] 72.1% | [3] 89.6% | [4] 84% | [8] 81.2%
active: [1] -78.1% | [5] 4.05% | [6] -75% | [7] -96.6% | [9] -33.4% | [10] -88.7%

COc1cc2oc(-c3cccc(C(=O)Nc4ccc(Cl)cc4)c3)cc(=O)c2c(OCCNC(=O)CNC(=O)OC(C)(C)C)c1OC
inactive: [1] 63.8% | [2] 59.7% | [3] 71.6% | [4] 74.7% | [5] 76% | [6] 54.7% | [7] 45.7% | [8] 53.9% | [9] 76.1% | [10] 56.8%

O=C(CSc1nnc(-c2c[nH]c3ccccc23)n1-c1ccccc1)Nc1ccc(C(=O)/C=C/c2ccccc2Cl)cc1
inactive: [1] 36.1% | [2] 75.6% | [3] 97.3% | [4] 91.9% | [5] 89% | [6] 96.5% | [7] 83.1% | [8] 91.1% | [9] 103% | [10] 96.2%

C/C(=N\NC(N)=S)c1ccc(Nc2nc(SC(C)C)nc(-c3ccccc3)c2C#N)cc1
inactive: [1] 52.5% | [2] 27.5% | [3] 74.3% | [4] 34.4% | [5] 41.7% | [7] 78% | [8] 53.7% | [9] 18.2% | [10] 92.5%
active: [6] -11.1%

Cc1ccc(-c2nc(Nc3ccc(C)c(S(N)(=O)=O)c3)c3ccccc3n2)cc1
inactive: [1] 79% | [2] 84.1% | [3] 79.7% | [4] 96.3% | [5] 11.9% | [6] 104% | [7] 112% | [8] 43.4% | [9] 33.7% | [10] 90.5%

COC[C@@H](CC(C)C)N=C1N/C(=C\c2ccc3ncsc3c2)C(=O)N1C
active: [1] -17.7% | [3] 9.12% | [4] -9.28% | [7] -29.6% | [10] -28.4%
inactive: [2] 11.4% | [5] 21.2% | [6] 19.1% | [8] 15.9% | [9] 14.9%

O=C(Nc1cccc(-c2cn(-c3ccc4oc(=O)ccc4c3)nn2)c1)Nc1cc(C(F)(F)F)cc(C(F)(F)F)c1
active: [1] 4.21% | [4] 1.89% | [6] -28.1%
inactive: [2] 33.4% | [3] 34.4% | [5] 27.8% | [7] 21.8% | [8] 21.8% | [9] 29.3% | [10] 44.3%

O=c1oc2ccc(-c3ccc(F)cc3F)cc2c(=O)n1-c1ccc(F)c(Cl)c1
active: [1] -49.8% | [2] -24.8% | [3] -1.73% | [4] -25.9% | [5] -0.567% | [6] -22% | [7] -17.7% | [8] 8.87% | [9] 7.54% | [10] 7.64%

Cc1cccc(-c2nc(Nc3ccccc3C(=O)O)c3ccccc3n2)c1
active: [6] -5.02%
inactive: [1] 20.8% | [2] 36.1% | [3] 48.7% | [4] 46.2% | [5] 19.1% | [7] 59.9% | [8] 43.6% | [9] 25% | [10] 121%

CCOC(=O)C1NN(c2ccc(S(N)(=O)=O)cc2)c2nc3nc(-c4cccs4)cc(-c4cccs4)c3c(=O)n21 (stereo not given)
active: [2] 5.85%
inactive: [1] 96.6% | [3] 99.7% | [4] 109% | [5] 77.6% | [6] 61.5% | [7] 77.2% | [8] 90.9% | [9] 78.7% | [10] 81.1%

O=C(CSc1nnc(-c2c[nH]c3ccccc23)n1-c1ccccc1)c1ccccc1
inactive: [1] 44.9% | [3] 81.2% | [4] 23.4% | [5] 61.8% | [6] 47% | [7] 71.6% | [8] 85.5% | [9] 29.6% | [10] 93.4%
active: [2] 4.48%

COc1cc2c(c(OC)c1OC)C(=O)CC(c1cccc(NC(=O)c3cccc(N)c3)c1)O2 (stereo not given)
inactive: [1] 91.1% | [2] 86.7% | [3] 91% | [4] 100% | [5] 79.2% | [6] 74% | [7] 61% | [8] 85.3% | [9] 91.9% | [10] 102%

C=C1CCC2C3(C)COC(c4ccccc4F)OC3CCC2(C)C1C/C=C1/C(=O)OCC1O (stereo not given)
inactive: [3] 14.5%
active: [1] -38.8% | [2] -25.6% | [4] -41.7% | [5] -14.6% | [6] -37.5% | [7] -72.5% | [8] -5.16% | [9] -86.8% | [10] -56.3%

CN1CCN(c2ccc(Nc3nc(NCCCNC(=O)c4ccc(Cl)cc4)c4sccc4n3)cc2)CC1
active: [9] -4.27%
inactive: [1] 81.9% | [2] 79.3% | [3] 91.3% | [4] 91.9% | [5] 88.9% | [6] 34.1% | [7] 103% | [8] 87.8% | [10] 92.5%

O=C(Cn1cc(CSc2nnc3oc4ccccc4n23)nn1)Nc1ccc(Br)cc1
inactive: [1] 62.7% | [2] 45.2% | [3] 86.9% | [4] 38.5% | [5] 101% | [6] 32% | [7] 79.5% | [8] 76.5% | [9] 69.6% | [10] 103%

COc1ccc(-c2ccc(/C=N/NC(=O)c3[nH]c4ccc(Br)cc4c3-c3ccccc3)s2)cc1
inactive: [1] 68.8% | [2] 105% | [3] 92.3% | [4] 96.1% | [5] 27.7% | [6] 120% | [7] 82.9% | [8] 71.9% | [9] 112% | [10] 97.6%

COc1cc(C2CC(c3ccccc3)=Nc3c(N)nc(N)nc3N2)ccc1Oc1nc(Nc2ccc(F)cc2)nc(N(C)C)n1 (stereo not given)
inactive: [1] 43.9% | [2] 40.4% | [3] 71.7% | [4] 85.7% | [5] 10.6% | [6] 16.3% | [7] 65.6% | [8] 66.3% | [9] 43.4% | [10] 28%
